Experimental data as given in PubChem BioAssay (Tox21).
Inconclusive results are not listed. Calls of active or inactive are those of the source. Unless noted, calls follow the shape of the dose curve; as a rule, active = well fitted curve in the direction sought with a large enough effect in the repeat runs; inconclusive = weak or mixed curves; inactive = no such curve, though single readings can be large; an effect the other way counts as inactive or inconclusive.

Experiments:
[1] = qHTS assay to identify small molecule antagonists of the androgen receptor (AR) signaling pathway using the MDA cell line in the presence of 0.5 nM R1881 - cell viability counter screen (AID 1259242); conditions: MDA-kb2 viability, CellTiter-Fluor protease fluorescence, 16 h; series mostly up to 92.4 µM; also: nearly all actives have a fitted effect of over 45% in size
Procedure, shortened: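 qHTS format. MDA-kb2 (MMTV-luc, AR/GR responsive) + cpd + 0.5 nM R1881 final, 16 hr 37C/0% CO2 → CellTiter-Fluor 30 min → fluorescence intensity.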

[2] = molecular target: Estrogen receptor (Homo sapiens) (UniProt P03372); assay: qHTS assay to identify small molecule antagonists of the estrogen receptor alpha (ER-alpha) signaling pathway using the BG1 cell line in the presence of 0.1 nM 17-beta-estradiol (AID 1259244); conditions: VM7Luc4E2 (BG1) ERE-luciferase, antagonist mode, 0.1 nM E2, 22 h; series mostly up to 92.4 µM; also: nearly all actives have a fitted effect of over 50% in size
Estrogen receptor (Homo sapiens), sequence (P03372 whole entry, looked up): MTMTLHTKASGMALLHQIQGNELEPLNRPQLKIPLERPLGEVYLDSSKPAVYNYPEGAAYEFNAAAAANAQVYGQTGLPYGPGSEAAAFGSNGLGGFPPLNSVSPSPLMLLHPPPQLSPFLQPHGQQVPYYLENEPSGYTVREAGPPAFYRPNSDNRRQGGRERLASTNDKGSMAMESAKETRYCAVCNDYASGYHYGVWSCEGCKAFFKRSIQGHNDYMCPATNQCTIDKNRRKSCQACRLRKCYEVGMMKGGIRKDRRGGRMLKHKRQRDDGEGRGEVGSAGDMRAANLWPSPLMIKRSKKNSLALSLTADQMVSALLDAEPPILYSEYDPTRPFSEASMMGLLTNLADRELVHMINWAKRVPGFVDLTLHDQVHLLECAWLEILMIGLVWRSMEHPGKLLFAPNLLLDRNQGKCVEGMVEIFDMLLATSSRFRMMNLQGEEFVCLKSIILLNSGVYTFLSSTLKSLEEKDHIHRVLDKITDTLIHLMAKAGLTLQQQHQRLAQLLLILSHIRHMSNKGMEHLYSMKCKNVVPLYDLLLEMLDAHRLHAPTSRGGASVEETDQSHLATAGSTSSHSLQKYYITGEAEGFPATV
Procedure, shortened: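 Reporter is a stably transfected luciferase under four estrogen responsive elements in VM7Luc4E2 cells expressing native full-length ER-alpha; inhibition of 0.1 nM (final) 17beta-estradiol-driven signal over 22 h is read by luminescence.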

[3] = qHTS assay to identify small molecule HDAC inhibitors - cell viability counter screen (AID 1259365); conditions: HCT-116 viability, CellTiter-Glo ATP luminescence, 2 h; series mostly up to 92.4 µM; also: nearly all actives have a fitted effect of over 50% in size
Procedure, shortened: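 To flag cytotoxic hits, 1,500 wild-type HCT-116 cells per well, plated the day before, receive test compounds for 2hr at 37 C before CellTiter-Glo reagent and a luminescence read.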

[4] = qHTS assay to identify small molecule agonists of the sonic hedgehog signaling (Shh) pathway - cell viability counter screen (AID 1259366); conditions: NIH/3T3 Gli1-Luc viability, CellTiter-Fluor, 24 h; series mostly up to 92.4 µM; also: nearly all actives have a fitted effect of over 50% in size
Procedure, shortened: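 Fluorescence from CellTiter-Fluor reports live cells in this counter screen. NIH/3T3-derived Gli1-Luc reporter cells receive test compounds for 24hr at 37C; reagent goes in at 23hr.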

[5] = qHTS assay to identify small molecule antagonists of the sonic hedgehog signaling (Shh) pathway - cell viability counter screen (AID 1259367); conditions: NIH/3T3 Gli1-Luc viability, CellTiter-Fluor, 24 h; series mostly up to 92.4 µM; also: nearly all actives have a fitted effect of over 55% in size
Procedure, shortened: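 Conditioned medium drove Shh signaling in 3T3 Gli1-Luc cells exposed to compounds at 37C and 5% CO2. Viability was determined from CellTiter-Fluor fluorescence, with reagent incubated 1 hr after 23 hr of treatment.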

[6] = qHTS assay to identify small molecule agonists of the sonic hedgehog signaling (Shh) pathway (AID 1259368; calls by dose curve;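 also: NIH/3T3-derived 3T3Gli1-Luc cells carrying a stable Gli1-driven firefly luciferase reporter; nearly all actives have a fitted effect of over 15% in size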); conditions: NIH/3T3 Gli1-Luc reporter, luciferase, 24 h; series mostly up to 92.4 µM
Procedure, shortened: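 Quantitative high-throughput format using a Gli1-driven firefly luciferase reporter line derived from NIH/3T3 cells. After a 24 hr compound treatment at 37 C and 5% CO2, luminescence reported Gli1 response element activity.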

[7] = qHTS assay to identify small molecule antagonists of the sonic hedgehog signaling (Shh) pathway (AID 1259369; calls by dose curve; also: nearly all actives have a fitted effect of over 45% in size); conditions: NIH/3T3 Gli1-Luc reporter, Shh antagonist, luminescence 24 h; series mostly up to 92.4 µM
Procedure, shortened: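 Stable Gli1-Luc reporter NIH/3T3 clone; quantitative HTS in stimulated mode with conditioned medium. Luminescence measured after 24hr compound treatment at 37 C.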

[8] = molecular target: Estrogen receptor beta (Homo sapiens) (UniProt Q92731); assay: qHTS assay to identify small molecule agonists of the estrogen receptor beta (ER-beta) signaling pathway (AID 1259377; active = well fitted activation curve with a large enough effect in the signal ratio in the repeat runs, not every such curve was filed as active; the % refers to the signal ratio); conditions: ER-beta-UAS-bla HEK293T, beta-lactamase FRET ratio, 16 h; series mostly up to 92.4 µM
Estrogen receptor beta (Homo sapiens), sequence (Q92731 whole entry, looked up): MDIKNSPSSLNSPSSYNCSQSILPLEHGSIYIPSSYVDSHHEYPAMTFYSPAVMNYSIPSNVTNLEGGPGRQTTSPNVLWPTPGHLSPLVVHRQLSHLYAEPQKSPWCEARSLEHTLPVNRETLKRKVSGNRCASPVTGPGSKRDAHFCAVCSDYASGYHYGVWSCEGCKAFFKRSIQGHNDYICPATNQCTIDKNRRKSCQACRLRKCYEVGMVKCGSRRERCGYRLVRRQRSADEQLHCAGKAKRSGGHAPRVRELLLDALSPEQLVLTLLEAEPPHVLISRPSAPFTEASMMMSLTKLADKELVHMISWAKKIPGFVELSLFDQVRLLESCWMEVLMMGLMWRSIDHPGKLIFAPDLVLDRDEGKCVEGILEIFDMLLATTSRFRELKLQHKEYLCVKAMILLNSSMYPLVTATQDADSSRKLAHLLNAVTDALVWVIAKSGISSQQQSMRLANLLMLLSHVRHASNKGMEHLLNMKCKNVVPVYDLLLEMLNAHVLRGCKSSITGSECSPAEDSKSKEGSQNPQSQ
Procedure, shortened: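 Screening used GripTite ER-beta-UAS-bla cells held in 2% charcoal-stripped FBS medium. After overnight (16 hr) compound incubation at 37C, beta-lactamase activity was detected with a FRET substrate by fluorescence.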

[9] = molecular target: Estrogen receptor beta (Homo sapiens) (UniProt Q92731); assay: qHTS assay to identify small molecule antagonists of the estrogen receptor beta (ER-beta) signaling pathway (AID 1259378; active = well fitted inhibition curve with a large enough effect in the signal ratio in the repeat runs, not every such curve was filed as active; the % refers to the signal ratio); conditions: ER-beta-UAS-bla HEK293T, beta-lactamase FRET ratio, 16 h; series mostly up to 92.4 µM
Procedure, shortened: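 ER-beta-UAS-bla HEK293T (GripTite) cells in 2% charcoal-stripped FBS medium were preincubated 6 hr at 37C, dosed with compound, then stimulated with 1 nM E2 (final) for 16 hr; beta-lactamase reporter read by B/G FRET fluorescence after 2 hr substrate loading.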

[10] = qHTS assay to identify small molecule agonists of the androgen receptor (AR) signaling pathway in the presence of an antagonist - cell viability counter screen (AID 1259379); conditions: MDA-kb2 viability, CellTiter-Fluor, 16 h; series mostly up to 92.4 µM;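 also: MDA-kb2 human breast cancer cells carrying an MMTV luciferase reporter; nearly all actives have a fitted effect of over 25% in size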
Procedure, shortened: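 Nilutamide-containing (3.0uM final) MDA-kb2 cultures, 3,000 cells/well, were treated with compounds across 15 concentrations. After 16 hr at 37C with no CO2, cell viability was determined by CellTiter-Fluor fluorescence in the luciferase assay wells.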

[11] = qHTS assay to identify small molecule agonists of the estrogen receptor beta (ER-beta) signaling pathway - cell viability counter screen (AID 1259380); conditions: ER-beta-bla HEK293T viability, CellTiter-Glo luminescence, 16 h; series mostly up to 92.4 µM; also: nearly all actives have a fitted effect of over 30% in size
Procedure, shortened: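 Steps: plate ER-beta-UAS-bla HEK293T cells, rest 6 hr; add compounds in DMSO; incubate 16 hr at 37C, 5% CO2; add FRET substrate 2 hr; add CellTiter-Glo, wait 30 min at room temperature; read luminescence.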

[12] = qHTS assay to identify small molecule antagonists of the estrogen receptor beta (ER-beta) signaling pathway - cell viability counter screen (AID 1259382); conditions: ER-beta-UAS-bla HEK293T viability, CellTiter-Glo luminescence, 16 h; series mostly up to 92.4 µM; also: nearly all actives have a fitted effect of over 55% in size
Procedure, shortened: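 Viability is scored by CellTiter-Glo luminescence (30 min, room temperature) in ER-beta-UAS-bla HEK293T wells already read for reporter fluorescence. Compound exposure lasts 16 hr at 37C alongside 1nM 17-beta-estradiol in charcoal-stripped serum medium.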

[13] = molecular target: Estrogen receptor (Homo sapiens) (UniProt P03372); assay: qHTS assay to identify small molecule agonists of the estrogen receptor alpha (ER-alpha) signaling pathway in the presence of an antagonist (AID 1259383; calls by dose curve; also: top concentration of the series differs between compounds; nearly all actives have a fitted effect of over 15% in size); conditions: VM7Luc4E2 cells, ERE-luciferase, +ICI-182,780, 22 h; series mostly up to 92.4 µM
Procedure, shortened: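 Readout was ERE-driven luciferase luminescence in VM7Luc4E2 cells, which express full-length ER-alpha endogenously. Compounds were tested at 15 concentrations for 22hr alongside 10.0nM ICI-182,780 (final concentration).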

[14] = qHTS assay to identify small molecule agonists or antagonists of the thyroid stimulating hormone receptor (TSHR) signaling pathway - wild type cell line counter screen (AID 1259384; calls by dose curve); conditions: HEK293 wild type, cAMP HTRF counter-screen; series mostly up to 92.4 µM
Procedure, shortened: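 Wild-type HEK293 cells were plated 18 h at 37 C/5% CO2, pin-dosed with compound plus Ro20-1724 medium, held 30 min at room temperature, then given cAMP-d2 and anti-cAMP-cryptate; fluorescence was read after 1 h. Fifteen concentrations, triplicate.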

[15] = qHTS assay to identify small molecule agonists of the estrogen receptor alpha (ER-alpha) signaling pathway in the presence of an antagonist - cell viability counter screen (AID 1259386); conditions: VM7Luc4E2 viability, CellTiter-Fluor fluorescence, 22 h; series mostly up to 92.4 µM;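 also: cells exposed to compounds for 22 h at 37 °C before the viability read; nearly all actives have a fitted effect of over 30% in size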
Procedure, shortened: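 In this counter screen, compound effects on VM7Luc4E2 viability were tested in the presence of the antagonist ICI-182,780 at 10.0nM final. Compounds were dosed at 15 concentrations, exposure lasted 22hr, and the CellTiter-Fluor signal was read.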

[16] = qHTS assay to identify small molecule HDAC inhibitors (AID 1259364); conditions: HCT-116 HDAC-Glo I/II luminescence, 2 h; series mostly up to 92.4 µM;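 also: wild-type HCT-116 cells with endogenous class I/II HDAC activity; top concentration of the series differs between compounds; nearly all actives have a fitted effect of over 45% in size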
Procedure, shortened: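 Quantitative high-throughput format: overnight-seeded HCT-116 cells got compounds for 2 hr at 37C; HDAC-Glo I/II reagent added, 30 min RT, luminescence measured.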

[17] = molecular target: Thyrotropin receptor (Homo sapiens) (UniProt P16473); assay: qHTS assay to identify small molecule antagonists of the thyroid stimulating hormone receptor (TSHR) signaling pathway (AID 1259385; calls by dose curve; also: nearly all actives have a fitted effect of over 20% in size); conditions: TSHR-HEK293 cAMP HTRF, TSH-stimulated antagonist mode; series mostly up to 92.4 µM
Thyrotropin receptor (Homo sapiens), sequence (P16473 whole entry, looked up): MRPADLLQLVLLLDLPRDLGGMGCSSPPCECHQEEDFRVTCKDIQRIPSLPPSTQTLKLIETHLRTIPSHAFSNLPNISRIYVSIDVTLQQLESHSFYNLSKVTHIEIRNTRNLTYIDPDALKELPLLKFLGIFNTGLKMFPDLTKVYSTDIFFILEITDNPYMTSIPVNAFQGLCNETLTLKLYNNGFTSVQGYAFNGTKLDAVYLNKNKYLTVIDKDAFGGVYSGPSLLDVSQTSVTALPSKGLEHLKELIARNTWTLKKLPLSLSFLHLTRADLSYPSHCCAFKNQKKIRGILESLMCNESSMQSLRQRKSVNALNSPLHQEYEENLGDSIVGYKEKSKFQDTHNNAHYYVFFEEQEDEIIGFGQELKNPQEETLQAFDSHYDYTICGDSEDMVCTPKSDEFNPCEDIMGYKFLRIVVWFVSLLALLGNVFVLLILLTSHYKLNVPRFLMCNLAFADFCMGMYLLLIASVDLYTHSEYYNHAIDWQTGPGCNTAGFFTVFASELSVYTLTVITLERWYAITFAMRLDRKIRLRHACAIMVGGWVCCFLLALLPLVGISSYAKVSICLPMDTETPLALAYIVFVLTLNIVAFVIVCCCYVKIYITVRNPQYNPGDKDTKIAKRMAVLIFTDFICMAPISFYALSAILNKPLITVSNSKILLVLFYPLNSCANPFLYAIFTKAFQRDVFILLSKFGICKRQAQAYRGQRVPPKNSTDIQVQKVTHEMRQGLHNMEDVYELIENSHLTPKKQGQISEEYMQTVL
Procedure, shortened: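 TSHR-HEK293 cells were plated and held 18 h at 37C/5% CO2, then given compound plus Ro20-1724 and stimulated with TSH at 1.5 ng/mL final. After 30 min at room temperature, cAMP was detected with cAMP-d2/anti-cAMP-cryptate (1 h) by fluorescence.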

Measured: Potency

N#CCNCC#N
not listed: [16] | [17]
inactive: all other assays above

O=C(O)C(Br)CBr (stereo unspecified)
not listed: [7]
inactive: all other assays above

CC(C)CP(=S)(S)CC(C)C
not listed: [7] | [8] | [9] | [11] | [12]
inactive: all other assays above

COc1cc(C[C@@H](C)N)c(OC)cc1C
not listed: [16]
inactive: all other assays above

N#CCCC#N
not listed: [14] | [16] | [17]
inactive: all other assays above

ClCCCN1CCN(c2cccc(Cl)c2)CC1
not listed: [8] | [9] | [13] | [14]
inactive: all other assays above

CNC(=O)Oc1ccc(N(C)C)c(C)c1
not listed: [8] | [9]
inactive: all other assays above
